Compound activity as filed in PubChem BioAssay.
M1 PAM parental: nonselective activator or artifact in parental CHO-K1 calcium assay. activation, % at 3 µM. ATP EC20, Fluo-8 calcium fluorescence; 0% at ATP EC20, 100% at ATP max. 360,000 compounds, 0.02% hits;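 active = activation above the run cutoff, the mean activation of all test compounds plus 3 SD, cut at about 40% in these data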;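 note: peak over basal fluorescence ratio in a 140 s read after ATP addition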
CHO-K1 Ca antag: M1 antagonist counterscreen hit in parental CHO-K1 cells | ATP-induced calcium, Fluo-8 fluorescence | inhibition, % at 3 µM | 360,000 compounds, 0.6% hits;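 active = inhibition above a per-plate cutoff, the plate's mean sample inhibition plus 3 SD, cut at about 24% in these data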;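 note: 0% = DMSO plus EC80 ATP and 100% = DMSO alone without ATP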
M1 antag: human CHRM1 antagonism; CHO-K1 hM1, Fluo-8 calcium fluorescence, ACh EC80 antagonist; AID 588852; P11229; 360,000 compounds, 1.3% hits; inhibition, % at 3 µM;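 active = percent inhibition above its own plate's cutoff, namely the mean of that plate's compound wells plus 3 SD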;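 note: peak over basal fluorescence ratio during 140 s after agonist addition; 0% = ACh EC80 plus DMSO and 100% = DMSO alone without agonist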
Target sequence (P11229 whole entry, looked up): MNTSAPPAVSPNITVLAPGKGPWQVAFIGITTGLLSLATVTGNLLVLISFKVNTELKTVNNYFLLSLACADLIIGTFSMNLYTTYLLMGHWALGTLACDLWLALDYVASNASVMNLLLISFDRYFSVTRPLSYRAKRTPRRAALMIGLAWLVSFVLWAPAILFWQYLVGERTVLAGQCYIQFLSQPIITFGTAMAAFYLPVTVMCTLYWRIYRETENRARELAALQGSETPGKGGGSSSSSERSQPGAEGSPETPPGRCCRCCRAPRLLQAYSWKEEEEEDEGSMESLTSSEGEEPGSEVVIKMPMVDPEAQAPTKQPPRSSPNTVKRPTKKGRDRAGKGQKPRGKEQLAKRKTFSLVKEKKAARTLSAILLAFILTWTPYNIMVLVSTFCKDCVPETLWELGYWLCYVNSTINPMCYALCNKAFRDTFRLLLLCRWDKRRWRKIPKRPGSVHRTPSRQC
CHO-K1 Ca ag: nonselective activator or artifact in parental CHO-K1 cells; Fluo-8 calcium fluorescence; scaled to maximal ATP response, vehicle zero; 360,000 compounds, 0.48% hits; AID 602248; activation, % at 3 µM; in the data active = activation above about 15%;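 note: untransfected CHO-K1 host cells lacking M1 receptor as counterscreen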
M1 PAM: human CHRM1 positive allosteric modulation | P11229 | CHO-K1 hM1, Fluo-8 calcium fluorescence, ACh EC20; 0% = ACh EC20, 100% = maximal ACh | activation, % at 3 µM | 360,000 compounds, 0.088% hits | AID 588819; in the data active = activation above about 19%, passing the limit was not always enough
CHRM1 agonist: activates human CHRM1 receptor; P11229; AID 588814; activation, % at 3 µM; CHO-K1 hM1, Fluo-8 calcium fluorescence, agonist mode; 0% DMSO, 100% acetylcholine EC100; 360,000 compounds, 0.33% hits;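 active = activation above the run's mean compound activation plus 3 SD, cut at about 16% in these data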;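 note: peak over basal fluorescence ratio within a 140 s kinetic read after compound addition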
An asterisk follows results filed as active; / = no result shown; ! = a repeat was not active. This is a sample that favours compounds with a hit; in the whole collection about 2.3% have one here.

SMILES	M1 PAM parental	CHO-K1 Ca antag	M1 antag	CHO-K1 Ca ag	M1 PAM	CHRM1 agonist
C#CC[N+]1(C)[C@@H]2CC(OC(=O)C(CO)c3ccccc3)C[C@H]1C(O)C2 (stereo not given in full)	-16	9	101*	0	-27	-10
O=C(Cc1ccccc1)N1CCN(Cc2ccc([N+](=O)[O-])cc2)CC1	-13	15	17	0	-11	-5
C[N+](C)(C)CC#CCN1CCCC1=O	7	16	89*	2	-12	120*
CN(C)[C@@H]1C(=O)C(C(N)=O)=C(O)[C@@]2(O)C(=O)C3=C(O)c4c(O)cccc4[C@@](C)(O)C3[C@H](O)C12 (stereo not given in full)	-7	27*!	65	4	-27	0
CCC(=NCc1ccco1)c1c(O)n(-c2ccccc2)c(=O)[nH]c1=O	7	29*	-1	-1	6	-2
COc1ccc(-n2nnnc2C(c2cccc3ccccc23)N2CCC3(CC2)C(=O)NCN3c2ccccc2)cc1 (stereo not given)	-7	-3	-40	0	8	3
Cc1ccc(CN2CCC3CCC(C3)C2)c(O)c1 (stereo not given)	10	-17	13	1	-11	-5
CCOC(=O)[C@]12Cc3ccccc3[C@H]1N(CCC(=O)OC)C(=O)c1cc(OC)ccc12	-5	-1	/	0	/	/
C/C(Cl)=C/CC1(CN2CCCC2=O)C(=O)NC(=O)NC1=O	16	-8	-6	0	8	-3
Fc1ccccc1CNC1CN2CCC1CC2 (stereo not given)	7	-7	45*	0	-20	-8
C[N+]12CCC(CC1)C(C(O)(c1cccc(Cl)c1)c1cccc(Cl)c1)C2 (stereo not given)	3	-11	97*	1	-25	-5
Oc1cc(Cl)c(Cl)c(Cl)c1Cl	15	-22	-2	10	4	1
O=c1[nH]c(=O)n(CCC2=CCCCC2)c(O)c1/C=N/N1CCOCC1	-24	25*	-4	0	0	-2
Cc1cccc(CNCCc2c[nH]c3ccccc23)c1	20	-6	3	23*	4	-1
C[N+]1(C)[C@@H]2CC[C@H]1CC(OC(=O)C(CO)c1ccccc1)C2 (stereo not given in full)	9	5	99*	0	-26	-6
O=C1NC(=O)C(C2CCCCCC2)C(=O)N1	-16	-12	-30	0	26*	3
c1coc(CN2Cc3ccccc3-n3nncc3C2)c1	7	-5	1	0	5	-5
CC[N+]12CCC(CC1)C(C(O)(c1ccccc1)c1ccccc1)C2 (stereo not given)	22	-13	98*	1	-23	-6
Cc1ccccc1CC(=O)N(CCN(C)C)CC1CCCN(Cc2ccccc2F)C1 (stereo not given)	-9	-4	-1	0	2	-8
O=C1NC(=O)N(c2ccc3c(c2)OCO3)C(=O)/C1=C\c1ccc(N2CCCCC2)o1	-9	25*	5	3	-9	0
O=C1NC(=O)C(=Cc2ccc(OCC(=O)N3CCOCC3)cc2)C(=O)N1	-15	29*	-16	0	-1	-3
CCOc1ccc(-c2c(C)n(-c3ccc(OCC)cc3)c3[n+]2CCCCC3)cc1	-15	40*	30	12	-10	0
C[N+]1(C)C2CCC1CC(OC(=O)C(CO)c1ccccc1)C2 (stereo not given)	-6	-7	101*	0	-38	-15
O=[N+]([O-])c1cccc(CN2CCN(Cc3ccc(Br)cc3)CC2)c1	-4	8	27*	6	-29	-12
Cn1c(O)c(/C=C/C=Nc2ccccc2)c(=O)n(C)c1=S	7	14	34*	28*	-17	58*
SMILES	M1 PAM parental	CHO-K1 Ca antag	M1 antag	CHO-K1 Ca ag	M1 PAM	CHRM1 agonist
CN1CC(C(=O)c2ccc(Cl)cc2)C(c2ccc(Cl)cc2Cl)C1 (stereo not given)	13	-7	8	2	-10	-6
O=C1NC(=S)SC1=Cc1ccc(N(CCCl)CCCl)cc1	2	15	-2	2	1	1
Clc1ccc(CNC2CN3CCC2CC3)cc1 (stereo not given)	20	-10	-11	0	0	-8
O=c1[nH]c(O)c(C=Nc2ccc(Cl)c(C(F)(F)F)c2)c(=O)[nH]1	6	-7	41*	1	-26	-11
COc1ccc(CNCCc2c(C)[nH]c3ccc(OC(F)(F)F)cc23)c(OC)c1	-7	33*	27	37*	-8	0
Cc1[nH]c2ccccc2c1C(=O)C(=O)N1CC2CC(C1)c1cccc(=O)n1C2 (stereo not given)	13	0	6	0	1	-4
O=c1cc(C(F)(F)F)c2cc3c4c(c2o1)CCCN4CCC3	-9	59*	67*	89*	-24	120*
CCOc1ccc(N2C(=O)NC(=O)/C(=C/c3cnc(SC)nc3)C2=O)cc1	3	-6	-3	0	7	-4
CCN(CC(=O)Nc1ccc(C#N)c(Cl)c1)CC(=O)NC1CCS(=O)(=O)C1 (stereo not given)	-18	25*	11	0	10	4
CC1(C)CN=C(Nc2ccc(F)c(Cl)c2)S1	11	-14	-10	30*	1	12
Nc1c(C(=O)NCCc2ccccc2)c2nc3ccccc3nc2n1CCN1CCOCC1	12	5	10	2	3	-5
COC(=O)C1=C(c2cc3ccccc3o2)C[C@@H]2CC[C@H]1N2C	5	-5	35*	0	-30	-14
COC(=O)[C@@H]1[C@@H](C(=O)OC)C2(c3ccccc3-c3ccccc32)N(c2ccc(Cl)cc2)N1C#N	5	26*	-12	0	-2	-4
CN1CCc2nc(N)c(C#N)c(-c3ccccc3)c2C1	1	-14	34*	0	-20	-8
Cn1nnc(CC[N+](C)(C)C)n1	-1	11	77*	15*	-22	73*
Cc1cc(Br)cn2c(CC(=O)N3CCCCC3)c(-c3ccc(F)cc3)nc12	0	3	/	1	/	/
O=C(O)C(O)(c1ccccc1)C1CCCC1 (stereo not given)	9	-1	-1	0	4	-1
c1ccc2c(c1)CN(Cc1ccc3c(c1)OCO3)Cc1cnnn1-2	0	27*	-4	0	0	-7
C=C1C(=O)OC2CC3(C)OC3C3OC3C3=CC(OC3=O)C12 (stereo not given)	-15	15	11	0	-7	-3
COc1ccccc1OCC(=O)N1CCCC(N2CCN(c3ccc(F)cc3)CC2)C1 (stereo not given)	1	1	10	1	-3	-4
O=C(COc1ccccc1Cl)N1CCCC(N2CCN(c3ccc(F)cc3)CC2)C1 (stereo not given)	7	15	0	15*	-3	-2
CN(C)C1C(=O)C(C(N)=O)=C(O)C2(O)C(=O)C3=C(O)c4c(O)cccc4C(C)(O)C3CC12 (stereo not given)	-12	28*	-9	0	-5	6
C=CCC1(Nc2ccccc2)CC(C)N(C)CC1C (stereo not given)	-29	20	97*	0	-27	-8
